# Test results taken from PubChem BioAssay (NCATS).
# Results filed as inconclusive are left out. A call without a number means that no potency is given here. Activity calls are given as the source filed them. Unless noted, calls follow the shape of the dose curve; as a rule, active = well fitted curve in the direction sought with a large enough effect; inconclusive = small, poorly fitted or top-dose-only effect, or another doubt; inactive = no such curve, though single readings can be large; an effect the other way counts as inactive or inconclusive.
# Columns and labels:
# [1] = qHTS Assay for Lipid Storage Modulators (AID 1519; calls by dose curve); conditions: Drosophila S3 cells, BODIPY lipid droplet/cell ratio, laser cytometry, cells loaded with oleic acid; for activity change, negative = inhibition: at 57.5 µM (top of the series)
# Method in brief: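 Cells seeded at 5,000 per well were treated with compounds over a concentration series and loaded with oleic acid (400 uM, as added). Lipid droplet fluorescence (488 nm excitation, 500-530 nm channel) was read by laser-scanning cytometry and normalized to 20 uM Triacsin C.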
# [2] = target: Ubiquitin carboxyl-terminal hydrolase 1 (Homo sapiens) (UniProt O94782); assay: Inhibitors of USP1/UAF1: Pilot qHTS (AID 504865); also: nearly all actives have a fitted effect of over 35% in size; also: potency is read from the fitted curve at half-maximal effect;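 as to activity change, negative = inhibition: rhodamine fluorescence freed from ubiquitin-rhodamine substrate followed over time; top concentration of the series differs between compounds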
# Method in brief: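 Enzyme-free wells gave the negative control, while test wells held 1nM USP1/UAF1 preincubated with compound for 15 min at room temperature. Ub-Rho at 150nM final started the reaction, and fluorescence at 480/540 nm was recorded kinetically.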
# [3] = target: Cytochrome P450 3A4 (Homo sapiens) (UniProt P08684); assay: qHTS Assay for Activators of Cytochrome P450 3A4 (AID 885); also: nearly all actives have a fitted effect of over 65% in size
# Method in brief: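 Quantitative HTS format: compounds preincubated with 20nM human CYP3A4 and Luciferin-PPXE substrate at KM, reaction started by NADPH regeneration, stopped after 60 min, luciferase luminescence read 20 min later.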
# [4] = target: DNA dC->dU-editing enzyme APOBEC-3G (Homo sapiens) (UniProt Q9HC16); assay: qHTS for inhibitors of Vif-A3G interactions: Validation (AID 588379)
# Method in brief: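 HeLa cells stably expressing Vif and A3G-eYFP, 700 cells/well, incubated overnight at 37 deg C, then exposed to compound overnight at 37 deg C. Inhibition of Vif-mediated degradation read as increased yellow fluorescence (Ex 488/Em 500-530) by laser-scanning cytometry.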
# [5] = target: Cytochrome P450 3A4 (Homo sapiens) (UniProt P08684); assay: qHTS Assay for Inhibitors and Substrates of Cytochrome P450 3A4 (AID 884); also: nearly all actives have a fitted effect of over 50% in size
# Method in brief: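 20 nM human CYP3A4 with 25 uM Luciferin-PPXE (at KM) in 200 mM KPO4, preincubated 10 min with compound; NADPH regeneration started a 60 min RT reaction. Luciferin detected by luminescence, normalized to 57 uM ketoconazole as full inhibition.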
# [6] = Confirmation and Secondary Assay for Modulators of Hemoglobin Beta Chain Splicing at IVS2 654 locus (AID 910);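 also: HeLa cells stably carrying EGFP split by mutant beta-globin IVS2-654 intron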
# Method in brief: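 HeLa cells stably expressing EGFP interrupted by β-globin IVS2-654 intron, seeded overnight in Opti-MEM/2% FCS, then treated 2 days at 37 °C. Restored splicing read as total peak GFP intensity per well by laser scanning cytometry (488 nm excitation, 500–520 nm emission); 500 nM antisense PNA as control.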
# [7] = Confirmation and Secondary Assay for Modulators of Hemoglobin Beta Chain Splicing at IVS2 705 locus (AID 930);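 also: HeLa cells stably expressing the EGFP-705 splicing reporter; GFP fluorescence per well restored by corrected splicing of the IVS2-705 intron in EGFP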
# Method in brief: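 HeLa EGFP-705 reporter; 500 cells/well, o/n 37C 5% CO2; cpd 2 d; 488 ex/500-520 em laser scan; total peak GFP intensity/well. Ref: 500 nM […] antisense PNA.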
# [8] = measured here: cell count channel max response
# [9] = measured here: lipid channel max response
# Chain of Cytochrome P450 3A4 (Homo sapiens) (P08684 whole entry, looked up): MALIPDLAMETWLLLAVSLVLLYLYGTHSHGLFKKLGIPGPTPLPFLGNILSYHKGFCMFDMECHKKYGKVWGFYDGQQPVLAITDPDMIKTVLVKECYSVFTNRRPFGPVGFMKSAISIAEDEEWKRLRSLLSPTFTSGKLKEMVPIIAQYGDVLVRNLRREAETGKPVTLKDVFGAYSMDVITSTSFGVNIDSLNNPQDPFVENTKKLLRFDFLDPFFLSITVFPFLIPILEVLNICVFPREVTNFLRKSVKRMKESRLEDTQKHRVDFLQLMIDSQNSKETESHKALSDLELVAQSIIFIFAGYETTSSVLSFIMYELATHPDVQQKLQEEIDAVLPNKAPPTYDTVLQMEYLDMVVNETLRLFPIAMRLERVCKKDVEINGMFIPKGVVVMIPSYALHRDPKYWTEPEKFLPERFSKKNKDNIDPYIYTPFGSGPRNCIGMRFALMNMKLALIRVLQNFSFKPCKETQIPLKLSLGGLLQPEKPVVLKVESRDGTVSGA
# Chain of Ubiquitin carboxyl-terminal hydrolase 1 (Homo sapiens) (O94782 whole entry, looked up): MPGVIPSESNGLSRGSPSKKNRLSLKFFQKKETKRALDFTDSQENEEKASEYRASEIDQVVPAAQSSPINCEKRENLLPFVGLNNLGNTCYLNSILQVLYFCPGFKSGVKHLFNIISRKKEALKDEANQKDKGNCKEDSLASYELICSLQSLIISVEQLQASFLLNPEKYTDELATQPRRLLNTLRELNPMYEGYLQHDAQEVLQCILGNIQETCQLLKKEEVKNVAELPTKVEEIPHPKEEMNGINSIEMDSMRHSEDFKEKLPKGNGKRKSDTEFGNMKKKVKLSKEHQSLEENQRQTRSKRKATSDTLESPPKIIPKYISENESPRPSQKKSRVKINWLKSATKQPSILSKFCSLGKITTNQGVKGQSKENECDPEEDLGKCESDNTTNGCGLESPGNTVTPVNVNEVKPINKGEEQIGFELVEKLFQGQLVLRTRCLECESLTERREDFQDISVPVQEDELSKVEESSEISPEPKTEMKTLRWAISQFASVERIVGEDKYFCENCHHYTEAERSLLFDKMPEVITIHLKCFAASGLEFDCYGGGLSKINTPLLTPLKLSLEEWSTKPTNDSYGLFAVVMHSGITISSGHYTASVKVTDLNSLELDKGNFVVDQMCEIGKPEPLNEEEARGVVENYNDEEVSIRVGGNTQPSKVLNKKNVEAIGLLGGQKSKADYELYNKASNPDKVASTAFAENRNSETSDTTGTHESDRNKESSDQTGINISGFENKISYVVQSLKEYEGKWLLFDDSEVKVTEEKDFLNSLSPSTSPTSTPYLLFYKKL
# Chain of DNA dC->dU-editing enzyme APOBEC-3G (Homo sapiens) (Q9HC16 whole entry, looked up): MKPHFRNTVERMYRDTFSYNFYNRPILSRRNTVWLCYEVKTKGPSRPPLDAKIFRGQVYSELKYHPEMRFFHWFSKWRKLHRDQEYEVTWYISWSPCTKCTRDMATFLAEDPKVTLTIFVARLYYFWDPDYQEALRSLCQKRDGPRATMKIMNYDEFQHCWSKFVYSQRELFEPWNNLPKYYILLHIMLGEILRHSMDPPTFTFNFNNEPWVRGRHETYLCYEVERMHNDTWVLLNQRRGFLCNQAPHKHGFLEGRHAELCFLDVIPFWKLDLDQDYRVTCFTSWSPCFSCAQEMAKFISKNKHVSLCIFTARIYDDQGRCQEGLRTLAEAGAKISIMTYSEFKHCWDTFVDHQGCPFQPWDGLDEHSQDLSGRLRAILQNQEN
SMILES,"activity change, negative = inhibition [1]","max response [1, 8] [%]","max response [1, 9] [%]",Potency [2],Potency [3],outcome [4],Potency [5],Potency [6],Potency [7]
COc1cc2c(c(OC)c1OC)-c1ccc(OC)c(=O)cc1C(NC(C)=O)CC2 (stereo unspecified),7.05% (inactive),10.2,20.2,inactive,,,,,
CCN1C[C@@]2(COC(=O)c3ccccc3N3C(=O)CC(C)C3=O)CC[C@H](OC)[C@]34C5C[C@@H]6[C@@H](OC)C[C@@](O)(C5[C@H]6OC)[C@@](O)(C13)[C@@H](OC)C24 (stereo partly specified),4.09% (inactive),6.93,19.9,inactive,inactive,inactive,,,
O=C1NC(=O)C(=O)C(=O)N1,2.7% (inactive),15,19.9,89.1 µM (active),,,inactive,inactive,inactive
CCC(C)C(=O)c1c(O)c(C)c2oc3c(C)c(O)c(C(=O)C(C)CC)c(O)c3c2c1O (stereo unspecified),-5.67% (inactive),-3.74,-10.1,inactive,,,inactive,inactive,inactive
Cc1c(O)c(O)cc2c1CC=C1[C@]3(C)CC[C@]4(C)CC[C@@](C)(C(=O)O)CC4[C@]3(C)CC[C@]12C (stereo partly specified),-4.4% (inactive),19.2,14.7,inactive,,,inactive,inactive,inactive
O=C(O)c1nn(Cc2ccc(Cl)c(Cl)c2)c2ccccc12,4.27% (inactive),10.4,16.9,inactive,,,inactive,inactive,inactive
CC(=O)OC1CC[C@]2(C)C(CCC3C2CC[C@]2(C)C(C4=CC(=O)OC4)C(OC(C)=O)CC32O)C1 (stereo partly specified),6.45% (inactive),1.24,14.6,inactive,,,inactive,inactive,inactive
CCC(C)C(=O)OC1C(O)C2C(CN3CC(C)CCC3[C@]2(C)O)C2C[C@]34O[C@@]5(O)C(OC(=O)C(C)(O)CC)CCC3(C)C5C(OC(C)=O)C(OC(C)=O)C4[C@@]21O (stereo partly specified),3.69% (inactive),17.1,25.4,inactive,,,inactive,inactive,inactive
CNC(=O)Oc1cccc2c1OC(C)(C)C2,4.9% (inactive),5.85,6.59,inactive,,,inactive,inactive,inactive
CC(=O)O.CC(=O)O.[Cd],4.11% (inactive),7.92,9.61,inactive,,,inactive,inactive,inactive
